According to PubChem BioAssay (NCI):
About 83,000 compounds went through this panel and 20% of them were active in at least one assay; those are over-represented in the sample as a whole.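 Interpretation: 100, growth as untreated; towards 0, rising growth inhibition; 0, no net growth; 0 to -100, cell death. Compounds scoring below 10 were considered active.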 Calls of active or inactive are those of the source.

tested on: MDA-MB-468 breast; assay: NCI-60 one-dose screen, 48 h (100 = growth as untreated, 0 = no growth, -100 = all killed); conditions: 10 µM unless noted

Structure (SMILES)	growth
COC(=O)C1CCCN(S(=O)(=O)/N=C2\NC(=O)NC2=C(Cl)Cl)C1 (stereo not given)	32.8% (inactive)
CCN1C(=O)N(CC)C2C1NN=c1s/c(=C\c3ccc(C(F)(F)F)cc3)c(=O)n12 (stereo not given)	9.87% (active)
CC1(C)CCCC2=C1C(=O)N(SC(Cl)(Cl)Cl)C2=O	79.6% (inactive)
Cc1cc2c([nH]1)CSc1cc(S(=O)(=O)c3ccccc3)c(=O)[nH]c1-2	24% [100 µM] (inactive)
Cc1nn(-c2ccccc2)c2nc3nc4c(c(N)c3c(-c3ccc(Cl)cc3)c12)CCC4	99.3% (inactive)
Oc1ccc(CSc2nnc(-c3ccccc3)o2)c2cccnc12	22.9% (inactive)
CN(C)C(=O)OCc1nc2c(N3CCOCC3)nc(-c3ccccc3)nc2n1C	-61.1% (active)
COc1cc(/C=C/c2cc(/C=C/c3ccc(O)c(OC)c3)n(C(=O)Cc3ccccc3)n2)ccc1O	-4.29% (active)
COc1ccc(C2C3=C(COC3=O)N(CCO)c3cc4c(cc32)CCC4)cc1 (stereo not given)	7.26% (active)
Cc1sc2c(c1C)c(=O)nc1c(-c3nc(-c4ccccc4)cs3)n[nH]n12	116% (inactive)
O=S(=O)(O)c1cnccn1	105% (inactive)
Cc1cc(C)c2nc3nc(C)cc(C)c3c(N)c2c1	48.4% (inactive)
CCc1ncnc2c1ccn2C(C)c1ccc(OC)c(F)c1 (stereo not given)	-1.21% (active)
O=C1/C(=C/c2ccc(F)cc2)CN(Cc2cn(CCNc3ccnc4cc(Cl)ccc34)nn2)C/C1=C\c1ccc(F)cc1	-64.2% (active)
COc1ccc(OC)c(/C=C/c2nc(SC)n(-c3ccc(Cl)cc3)n2)c1	25.2% (inactive)
COc1ccc(Cc2cnc(NC(=O)c3cc(C)oc3C)s2)cc1	14.8% (inactive)
C[C@@H](O)[C@H]1C(=O)N2C(C(=O)O)=C(SC3CN[C@H](C(=O)N(C)C)C3)[C@H](C)[C@H]12 (stereo not given in full)	100% (inactive)
NC(=S)c1csc(CCNC(=O)c2ccccc2)n1	109% (inactive)
COc1ccc2cc(-c3cc(OC)c(OC)c(OC)c3)c(=O)oc2c1	46.5% (inactive)
C[C@H](CCC[C@H](C)OS(=O)(=O)c1ccccc1)OS(=O)(=O)c1ccccc1	110% (inactive)
C=CC(=O)Nc1cccc(Nc2nc(Nc3ccc(N4CCN(C(C)=O)CC4)cc3OC)ncc2C(F)(F)F)c1	-48.8% (active)
[O-]c1c[n+](-c2ccc(Cl)cc2)no1	98.7% (inactive)
O=C1c2cc3c(cc2-c2c1c1ccc(Cl)cc1c(=O)n2C[C@H](O)CO)OCO3	-53.8% (active)
O=C1c2cccnc2C(=O)c2c1c(C(=O)OCCN1CCOCC1)c1ccccn21	-2.61% (active)
COc1ccc(/C=N/OCC(O)CN2CCC(O)CC2)cc1OC1CCCC1 (stereo not given)	117% (inactive)
